AmpC inh detg: AmpC beta-lactamase inhibition with detergent present | 370,000 tested, 0.041% active | Potency, µM (titrated, usually from 114 µM), without a hit: at the highest dose activity change, negative = inhibition, hits mostly inhibitors | P00811 | AmpC hydrolysis of nitrocefin, absorbance 480 nm, 0.01% Triton | AID 485294;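 further: 0% = no-compound wells and -100% = no-enzyme wells; nearly all actives have a fitted effect of over 25% in size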
Target sequence (P00811 whole entry, looked up): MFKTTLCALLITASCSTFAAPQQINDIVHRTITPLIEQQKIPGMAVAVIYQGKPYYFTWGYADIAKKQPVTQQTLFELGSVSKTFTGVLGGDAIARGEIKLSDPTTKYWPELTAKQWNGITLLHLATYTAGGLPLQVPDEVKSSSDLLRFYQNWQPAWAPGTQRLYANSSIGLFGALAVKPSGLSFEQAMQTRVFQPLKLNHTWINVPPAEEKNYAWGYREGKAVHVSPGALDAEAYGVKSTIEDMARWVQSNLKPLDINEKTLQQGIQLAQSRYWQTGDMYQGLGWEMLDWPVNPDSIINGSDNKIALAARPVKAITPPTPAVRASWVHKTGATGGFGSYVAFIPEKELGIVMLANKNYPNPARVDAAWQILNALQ
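20 mM phosphate pH 7.0 + 0.01% (detergent screen) or 0.0001% Triton X-100; 5.3 nM AmpC reagent; cpd preinc 15 min RT; nitrocefin (800 uM stock) to start; A480 q20 s × 4 min; Activity was normalised to no-enzyme and no-compound control wells.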
AmpC inh no detg: AmpC beta-lactamase inhibition without detergent. Potency, µM (doses to about 57.1 µM), for inactives: top-dose activity change, negative = inhibition, usual class: inhibitors. AmpC nitrocefin hydrolysis, absorbance 480 nm, 0.0001% Triton. 330,000 tested, 0.52% active. AID 485341;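 further: plate controls were no compound for no effect and no enzyme for full effect; nearly all actives have a fitted effect of over 20% in size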
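20 mM phosphate pH 7.0 + 0.01% (detergent screen) or 0.0001% Triton X-100; 5.3 nM AmpC reagent; cpd preinc 15 min RT; nitrocefin (800 uM stock) to start; A480 q20 s × 4 min; Activity was normalised to no-enzyme and no-compound control wells.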
Giardia FBPA inh-1: blocks Giardia fructose-bisphosphate aldolase activity; Potency, µM (highest dose often 59.6 µM), inactives show at the top dose activity, negative = inhibition, actives largely listed as inhibitors; 290,000 tested, 0.71% active; purified Giardia FBPA; A8B2U2; further: on the % scale 0 is the no-effect control and ±100 the full control effect; nearly all actives have a fitted effect of over 55% in size
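Giardia FBPA (40 nM reagent) was preincubated 10 min at RT with compound (up to 57.5 uM final), then substrate plus GAPDH/TPI/NAD/arsenate coupling system with diaphorase/resazurin was added; resorufin fluorescence (525/598 nm) was read after 20 min.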
SARS PLpro yeast: inhibitors of SARS-CoV papain-like protease in yeast; S. cerevisiae expressing SARS-CoV PLpro, growth rescue; Potency, µM (series often up to 32.9 µM), for the others: at the top dose activity, positive = growth rescue, actives largely listed as activators; 330,000 tested, 0.19% active; AID 485353; calls by dose curve; further: 0% is about no effect; nearly all actives have a fitted effect of over 55% in size
Giardia growth: Giardia lamblia growth inhibition; shares compounds with Giardia FBPA inh-1; 1,500 tested, 5% active; Potency, µM (doses to about 57.5 µM), for inactives: top-dose activity change, negative = inhibition, actives largely listed as inhibitors; Giardia lamblia trophozoite growth inhibition;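 further: trophozoites exposed to compound for 48 h at 37 °C; on the % scale 0 is the no-effect control and ±100 the full control effect; nearly all actives have a fitted effect of over 70% in size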
Mammalian tox: counter-screen for Giardia aldolase inhibitors: mammalian cell toxicity; shares compounds with Giardia FBPA inh-1; mammalian cell viability counter-screen, qHTS; Potency, µM (top dose mostly 57.5 µM), without a hit: top-dose viability change, negative = toxicity, most hits filed as inhibitors; 1,500 tested, 4% active;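 further: Chinese hamster ovary cells used as mammalian cytotoxicity surrogate; viability measured as cellular ATP by luminescence; compound exposure lasted 48 h before reading; on the % scale 0 is the no-effect control and ±100 the full control effect; nearly all actives have a fitted effect of over 60% in size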
Giardia FBPA inh-2: confirmation of Giardia fructose-bisphosphate aldolase inhibitors | purified Giardia aldolase enzyme activity, qHTS | Potency, µM (highest dose often 57.5 µM), for the others: at the top dose activity change, negative = inhibition, hits mostly inhibitors | shares compounds with Giardia FBPA inh-1 | 1,500 tested, 5% active; further: on the % scale 0 is the no-effect control and ±100 the full control effect; nearly all actives have a fitted effect of over 45% in size
Rabbit aldolase: selectivity test for Giardia aldolase inhibitors: rabbit aldolase | 1,500 tested, 4% active | Potency, µM (top dose mostly 57.5 µM), for the others: at the highest dose activity, negative = inhibition, most hits filed as inhibitors | shares compounds with Giardia FBPA inh-1 | Rabbit muscle FBPA enzyme inhibition, selectivity counter-screen; further: on the % scale 0 is the no-effect control and ±100 the full control effect; nearly all actives have a fitted effect of over 60% in size
Target sequence (P00883 whole entry, looked up): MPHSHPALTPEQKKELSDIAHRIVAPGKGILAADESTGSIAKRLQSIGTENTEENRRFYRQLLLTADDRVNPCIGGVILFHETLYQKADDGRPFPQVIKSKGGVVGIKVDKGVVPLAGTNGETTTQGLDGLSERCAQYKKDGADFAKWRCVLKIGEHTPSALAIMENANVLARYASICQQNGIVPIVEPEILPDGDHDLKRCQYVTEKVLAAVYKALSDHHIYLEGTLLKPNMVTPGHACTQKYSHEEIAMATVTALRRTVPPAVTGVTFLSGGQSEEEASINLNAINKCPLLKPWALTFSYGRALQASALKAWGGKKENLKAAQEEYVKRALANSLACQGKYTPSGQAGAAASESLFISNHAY
GAPDH coupling: GAPDH inhibition flagged for Giardia aldolase hits; GAPDH coupling enzyme counterscreen, biochemical, qHTS; Potency, µM (highest dose often 57.5 µM), without a hit: at the top dose activity change, negative = inhibition, actives largely listed as inhibitors; 1,500 tested, 6% active; AID 2795; shares compounds with Giardia FBPA inh-1; further: on the % scale 0 is the no-effect control and ±100 the full control effect; nearly all actives have a fitted effect of over 55% in size
Active calls of the source: *; ? = inconclusive; nt = no result given; ! = not active in a repeat; [ ] = remark or other dose. A selection: hits, their analogues and other compounds. The true share with any hit is near 1.1%. Unless noted, the call rests on the fitted dose curve; in most records, active means well fitted curve in the direction sought with a large enough effect; inconclusive means small, poorly fitted or top-dose-only effect, or another doubt; inactive means no such curve, though single readings can be large; an effect the other way counts as inactive or inconclusive. Potency means the concentration at half of the fitted maximal effect.

SMILES	AmpC inh detg	AmpC inh no detg	Giardia FBPA inh-1	SARS PLpro yeast	Giardia growth	Mammalian tox	Giardia FBPA inh-2	Rabbit aldolase	GAPDH coupling
CCOC(=O)C1CCCN(Cc2ccc(OCc3ccccc3)c(OC)c2)C1 (configuration not stated)	?	64%	-29%	6%	nt	nt	nt	nt	nt
CCOc1ccc(OCC)c(NC(=O)c2nnn(CC(=O)Nc3ccc(C)cc3C)c2N)c1	4%	nt	nt	nt	nt	nt	nt	nt	nt
Cc1ccc(C)c(N2CCN(S(=O)(=O)c3c(C(=O)N4CCC(C)CC4)c(C)n(C)c3C)CC2)c1	0%	nt	nt	nt	nt	nt	nt	nt	nt
CCc1nnc(N/N=C\c2ccc(OC(C)=O)c(OC)c2)n1N	1%	-10%	16µM*	-4%	-3%[38.3 µM]	-28%	3.7µM*	5.2µM*	5.8µM*
CCc1cccc(C)c1NC(=O)CSc1nc2ccccc2nc1Cc1ccccc1	17%	nt	nt	nt	nt	nt	nt	nt	nt
C=CCN1c2ccccc2[C@]23C[C@@H](C(=O)OC)N(S(=O)(=O)c4ccc(C)cc4)C2=NC(C(=O)OC)=C(C(=O)OC)[C@H]13	nt	nt	0%[12.9 µM]	nt	nt	nt	nt	nt	nt
O=C(CCN1CCN(CCO)CC1)N1c2ccccc2Sc2ccc(C(F)(F)F)cc21	?	197%	7.9µM*	4%	-14%	2%	-3%	0%	2%
O=c1[nH]cc(I)cc1I	4%	-20%	10µM*	-1%	-28%	13%	-8%	3%	-3%
CCc1ccccc1NC(=O)Nc1ccc2c(c1)N(CC)C(=O)c1ccccc1S2	1%	nt	nt	nt	nt	nt	nt	nt	nt
Cc1ccc(NC(=O)C2CCCN(c3ncnc4onc(C)c34)C2)cc1Cl (configuration not stated)	14%	nt	nt	nt	nt	nt	nt	nt	nt
CN(C(=S)Nc1ccc(Oc2ccccc2)cc1)c1ccc(O)cc1	-7%	-14%	1.4µM*	-21%	nt	nt	nt	nt	nt
COc1cccc2c1-c1c(O)cccc1C2=O	-12%	-18%	-3%	-2%	nt	nt	nt	nt	nt
CCOC(=O)N1CCN(c2c(F)cc3[nH]c(=S)[nH]c3c2Br)CC1	-1%	28µM*	6%	2%	nt	nt	nt	nt	nt
O=C1CC(c2ccc(O)c(O)c2)Oc2cc(O)cc(O)c21 (configuration not stated)	1%	-36%	-19%	0%	nt	nt	nt	nt	nt
O=C1C=C(O)c2cccc(O)c2C1=O	-6%	-47%	5.6µM*	-2%	3%[10.4 µM]	19%	?	-21%	?
O=S(=O)(Nc1cccc(-c2ccc(N3CCCCCC3)nn2)c1)c1ccccc1Cl	-11%	2.5µM*	nt	0%	nt	nt	nt	nt	nt
Cc1ccccc1C(=O)NC(=S)Nc1ncccn1	3%	-1%	4.5µM*	-6%	-15%[38.3 µM]	-24%	-19%	-14%	-11%
O=C(CNC(=O)c1cccnc1)N=Nc1c(O)[nH]c2c(Br)cc(Br)cc12	-6%	-35%	28µM*	-3%	-1%[10.4 µM]	-6%	7%	17%	12%
CCOc1cc(/C=N/Nc2nnc(C)n2N)ccc1OC(C)=O	-7%	-6%	16µM*	-7%	2%[38.3 µM]	-17%	5.8µM*	5.8µM*	6.5µM*
Cc1ccccc1-c1nc2ccccc2c(=O)n1/N=C/c1ccccc1[N+](=O)[O-]	6%	-11%	4.5µM*	1%	10µM*	?	?	?	35µM*
O=C(O)c1ccc2cccc(O)c2n1	-5%	-21%	2.2µM*	1%	?	21%	?	-28%	?
Cn1c(=O)c2[nH]c(N/N=C(/C#N)C(N)=O)nc2n(C)c1=O	8%	-7%	20µM*	-2%	34%	-5%	5%	2%	-2%
O=C(CCNC(=O)c1ccc([N+](=O)[O-])cc1)Nc1ccc(F)cc1	-6%	-2%	-1%	-1%	nt	nt	nt	nt	nt
CC(C)CC(=O)N1CCN(Cc2ccc(Br)cc2)CC1	-1%	27%	?	?	nt	nt	nt	nt	nt
COCCCOc1ccnc(CS(=O)c2nc3ccccc3[nH]2)c1C (configuration not stated)	?	15%	2µM*!	-18%	?	-22%	-15%	-10%	-5%
SMILES	AmpC inh detg	AmpC inh no detg	Giardia FBPA inh-1	SARS PLpro yeast	Giardia growth	Mammalian tox	Giardia FBPA inh-2	Rabbit aldolase	GAPDH coupling
O=C(C1CCCN(Cc2ccc(Br)cc2)C1)N1CCCCC1 (configuration not stated)	1%	2%	?	1%	nt	nt	nt	nt	nt
CCc1ccc(C2CC(c3cccc(Cl)c3)n3nc(N)nc3N2)cc1 (configuration not stated)	?	-11%	-9%	0%	nt	nt	nt	nt	nt
CCN(CC)c1ccccc1	-4%	-4%	nt	2%	nt	nt	nt	nt	nt
CN(C)/[N+]([O-])=N/Oc1cc(ON=[N+]([O-])N2CCN(c3ncccn3)CC2)c([N+](=O)[O-])cc1[N+](=O)[O-]	nt	nt	-16%	nt	nt	nt	nt	nt	nt
Cc1cccc(/C=N/NC(=O)Cn2nnnc2N)n1	-7%	-17%	18µM*	0%	11%	-3%	3%	8%	10%
CCN(CC)S(=O)(=O)c1ccc(C(=O)NC(=S)N(CCC#N)Cc2cccnc2)cc1	1%	-16%	13µM*	-1%	?	5%	4%	5%	10%
Nc1nc(=S)n(-c2ccccc2)[nH]1	-2%	-11%	7.1µM*	-2%	19%	-1%	2%	5%	9%
Cc1ccc(C2C(=O)N(C3CCCCCC3)CC(=O)N2CCC2=CCCCC2)cc1 (configuration not stated)	6%	nt	nt	nt	nt	nt	nt	nt	nt
O=C(O)c1cncc(Br)c1	-1%	-4%	-1%	0%	nt	nt	nt	nt	nt
O=C(c1ccccc1)N1CCc2cc(CNS(=O)(=O)c3ccccc3Cl)ccc21	5%	nt	nt	nt	nt	nt	nt	nt	nt
COC(=O)C1=C(C(=O)OC)[C@@H]2Nc3ccccc3[C@@]23C[C@@H](C(=O)OC)N(S(=O)(=O)c2c(C)noc2C)C3=N1	nt	nt	2%[12.9 µM]	nt	nt	nt	nt	nt	nt

Bioassay records as filed in PubChem BioAssay.
